Compound activity deposited in PubChem BioAssay by National Center for Advancing Translational Sciences (NCATS).
Sm TGR inh: qHTS Assay for the Inhibitors of Schistosoma Mansoni Peroxiredoxins. Schistosoma mansoni thioredoxin glutathione reductase (TGR), Q962Y6. purified TGR, DTNB reduction, TNB absorbance 405 nm. Potency, µM (series often up to 114 µM), for the others: top-dose activity change, negative = inhibition, hits mostly inhibitors. 360,000 tested, 3% active; also: % is scaled to controls: 0 for no effect and ±100 for the full control effect; nearly all actives have a fitted effect of over 60% in size
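First, TGR (20 nM dispensed) and NADPH were mixed with compound. Second, a 15 min room-temperature incubation followed. Third, further NADPH and then DTNB were added to start the reaction. Finally, TNB absorbance was monitored kinetically.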
AMA1-RON2 inh: qHTS for Inhibitors of AMA1-RON; Towards Development of Antimalarial Drug Lead: Primary Screen; Plasmodium falciparum AMA1 (3D7) - RON2 peptide interaction; AlphaScreen AMA1-biotinylated RON2 peptide binding; Potency, µM (doses to about 58.2 µM), for the others: at the highest dose activity change, negative = inhibition, usual class: inhibitors; 360,000 tested, 0.2% active;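 also: 0% = vehicle wells and -100% = peptide control; nearly all actives have a fitted effect of over 45% in size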
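AMA1 (3D7) with his tag at 25 nM final met compounds first, then biotinylated RON2 peptide at 25 nM; detection used donor plus acceptor beads, 10 µg/mL apiece, read by AlphaScreen after 30 min at room temperature.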
Pf growth 48h: Primary qHTS for delayed death inhibitors of the malarial parasite plastid, 48 hour incubation | P. falciparum luciferase growth in erythrocytes, 48 h | Potency, µM (doses to about 28.7 µM), inactives show at the top dose activity change, negative = inhibition, most hits filed as inhibitors | 310,000 tested, 5.9% active | AID 504832, 2011; also: % is scaled to controls: 0 for no effect and ±100 for the full control effect
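In quantitative HTS format, infected erythrocytes bearing luciferase-reporter parasites were treated for a single generation at 37 C. Luminescence after adding detection reagent served as the growth measure.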
Pf growth 96h: Primary qHTS for delayed death inhibitors of the malarial parasite plastid, 96 hour incubation. 320,000 tested, 6.9% active. Potency, µM (titrated, usually from 28.7 µM), inactives show top-dose activity change, negative = inhibition, actives largely listed as inhibitors. P. falciparum luciferase reporter growth, 96 h; also: % is scaled to controls: 0 for no effect and ±100 for the full control effect
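Infected RBCs, 2% Hct / 0.05% parasitemia final; luciferase-reporter P. falciparum; cpd 96 h, 37 C, 5% CO2; luciferase detection reagent; luminescence.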
NS1 inh: qHTS Assay for Inhibitors of Influenza NS1 Protein Function; Potency, µM (series often up to 46.1 µM), for inactives: at the top dose activity, positive = more growth; 270,000 tested, 0.4% active; AID 2326, 2010; calls by dose curve; also: actives are rising curves; nearly all actives have a fitted effect of over 50% in size
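In this qHTS, NS1 from influenza A is expressed in budding yeast, where it slows growth. Cells are switched from glucose to 2% galactose medium (pH 6.0, -URA), treated with compound, and growth recovery is read at OD600.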
Numbers without * were called inactive; i = inactive; ? = inconclusive; . = not tested or not shown; ! = not active in a repeat; [ ] = another dose, or the depositor's remark. The list is not random: actives were taken first. Their share in the collection is about 11%. Unless noted, calls follow the shape of the dose curve; as a rule, active = well fitted curve in the direction sought with a large enough effect; inconclusive = small, poorly fitted or top-dose-only effect, or another doubt; inactive = no such curve, though single readings can be large; an effect the other way counts as inactive or inconclusive. Potency is read from the fitted curve at half-maximal effect.

SMILES	Sm TGR inh	AMA1-RON2 inh	Pf growth 48h	Pf growth 96h	NS1 inh
O=C(c1cc(C(=O)NCCc2ccccc2)c(=O)n(CCc2ccccc2)c1)c1cc(Cl)ccc1O	1%	5%	0.83µM*	0.41µM*	17%
O=C(c1ccc(F)cc1)[C@@H]1[C@@H](C(=O)c2ccccc2)[C@@]2(C(=O)Nc3ccccc32)[C@H]2c3ccccc3C=CN12	45µM*	.	?	5.2µM*	23%
COc1ccc(/C=N/N=C(\N)c2nonc2N)cc1	6%	5%	i	1.3µM*	.
O=C(c1ccc2c(c1)OCO2)N1CCC2(CC1)Oc1ccc(Cl)cc1C(=O)C21CC(c2cccnc2)=NO1 (centres undefined)	-9%	10%	12µM*	13µM*	12%
CCCCNc1c(C(=O)OCC)c(C)nc2c1cnn2CC	.	16%	?	15µM*	-1%
CCOC(=O)CN1C(=O)C(=O)N(Cc2c(F)cccc2Cl)C1=O	2%	1%	.	24%	1%
OC(c1ccccc1)(c1ccccc1)C1CN2CCC1CC2 (centres undefined)	0%	16%	?	12µM*!	4%
CCOc1cc(C(=O)Nc2cc(OC)cc(OC)c2)ccc1OCC(=O)N1CCOCC1	1%	2%	?	?	.
CN(C)S(=O)(=O)c1cccc(NC(=O)COC(=O)/C=C/c2ccco2)c1	?	-7%	19%	51%	6%
Cc1cn([C@H]2C[C@H](O)[C@@H](CNCc3cnc(N4CCOCC4)nc3)O2)c(=O)[nH]c1=O	.	0%	.	.	.
Cc1cc2oc(=O)cc(CN(C)Cc3ccccc3)c2cc1C(C)C	2%	0%	13µM*	?	-11%
CCc1ccc(-c2nc(CS(=O)CC(=O)NC3CC3)c(C)o2)cc1 (centres undefined)	4µM*	-15%	25%	24%	25%
COc1cccc(NC(=O)CCC(=O)N2Cc3ccccc3Oc3ncccc32)c1	1%	.	.	.	.
COC(=O)[C@@]12CCCN1[C@H](c1ccc(-c3ccc(F)cc3)cc1)[C@H]1C(=O)N(C)C(=O)[C@H]12	-33%	1%	1.2µM*	?	.
C/C(=N\NS(=O)(=O)c1ccc(Cl)c([N+](=O)[O-])c1)c1cc2ccccc2o1	50µM*	4%	.	21%	-12%
O=C(Oc1ccc(OC(=O)c2ccco2)c(S(=O)(=O)c2ccc(Cl)cc2)c1)c1ccco1	-6%	1%[2.32 µM]	4%	10µM*	4%
Cc1ccc2c(=O)cc(C(=O)Nc3ccc(S(=O)(=O)Nc4ncccn4)cc3)oc2c1C	7%	.	.	.	.
Cc1ccc(-c2[nH]c3ccccc3c2C(C[N+](=O)[O-])c2ccco2)cc1 (centres undefined)	79µM*	-8%	9.3µM*	.	5%
Cc1ccc(/C(=C\CN2CCCC2)c2ccccn2)cc1	-20%	3%	-19%	13µM*!	?
Cc1cccc(C(=O)NCC(=O)OCCOc2ccccc2Cl)c1	3%	0%	-11%	7%	.
CC1(C)CC(=O)C(C(c2ccc(F)cc2)C2C(=O)CC(C)(C)CC2=O)C(=O)C1	45µM*	-4%[2.32 µM]	-3%	?	13%
O=C(N/N=C/c1ccc2nccnc2c1)c1ccc(Br)cc1	-8%	-8%	?	14%	-35%
O=C1NC(=S)SC1=Cc1ccccc1Cl	.	3%	.	.	.
S=C1NC(C23CC4CC(CC(C4)C2)C3)=CC(c2ccc3c(c2)OCO3)N1 (centres undefined)	-17%	7%	4.1µM*	?	.
Oc1ccc(Cn2ccnc2)c2cccnc12	22µM*	-85%	3.7µM*	18%	2%
SMILES	Sm TGR inh	AMA1-RON2 inh	Pf growth 48h	Pf growth 96h	NS1 inh
N#CC(c1ccccc1)C(CC(=O)c1ccccc1)c1ccccc1 (centres undefined)	.	6%	.	.	.
O=C(N[C@@H](Cc1ccccc1)C(=O)OCc1ccccc1)c1nc[nH]c1C(=O)NC(c1ccccc1)c1ccccc1	7%	100%	1.3µM*	9.3µM*	7%
CCSCCCn1[nH]c2ccccc2c1=O	.	72%	.	.	.
COc1ccc(CN2C(=O)C(C)N(C(=O)c3c(F)cccc3F)c3ccccc32)cc1 (centres undefined)	0%	-1%	1.9µM*	2.1µM*	-15%
Cc1cc(C)nc(N2CCCC(C(=O)Nc3ccc4nc(C)c(C)nc4c3)C2)n1 (centres undefined)	0%	-7%	12µM*	.	-54%
CCN1C(=O)[C@@H]2[C@@H](c3ccc(-c4ccc(F)cc4)c(OC)c3)N3CCCC[C@@]3(C(=O)OC)[C@@H]2C1=O	28µM*	-12%	10µM*	7.4µM*	.
O=C(N/N=C/c1cc(Br)c(O)c(Br)c1)c1cc2c(ccc3ccccc32)o1	-4%	-10%	-17%	13µM*	-75%
COc1ccc(OC)c(NC(=O)C2(C)CCN2Cc2ccccc2OC(F)F)c1 (centres undefined)	.	-27%	.	.	.
O=[N+]([O-])c1c(NCCCO)cc(N2CCCCCC2)c2nonc12	11µM*	-5%	-35%[0.00184 µM]	4%	4%
CN(C[C@H](Cc1ccccc1)N(C[C@H](CC1CCCCC1)N(CCc1ccccc1)N=O)N=O)N=O	-35%	-9%	-2%	?	1%
O=C(N/N=C/c1ccc(O)c(Br)c1)c1cc2c(ccc3ccccc32)o1	-9%	15%	?	?	7%
O=C(C1=C[C@@H](C2CC2)C[C@@H](OCCCCO)O1)N1CCN(Cc2ccc3c(c2)OCO3)CC1	104%	0%	?	?	-1%
O=C(C1=C[C@H](C2CCCCC2)C[C@H](OCCCCO)O1)N1CCN(Cc2ccccc2)CC1	35µM*	-14%	?	?	-8%
COc1ccc(-n2nc(C(=O)NCC(=O)N3CCC(C(N)=O)CC3)c3ccccc3c2=O)cc1	-3%	8%	49%	?	9%
O=C(NCc1ccc(Cl)cc1)c1ccc2oc(=O)n(Cc3ccccc3)c2c1	-10%	.	.	.	.
COc1ccc(C(=O)/C=C/N(C)C)cc1OC	5%	12%	19%	25%	-69%
Cc1ccc(/C=C/C(=O)O)cc1S(=O)(=O)NCCCO	40µM*	8%	-2%	36%	11%
Cc1cc(N)c2cc(OCCOc3ccc4nc(C)cc(N)c4c3)ccc2n1	.	.	.	.	-43%
CC1=C/C(=C/N(C)C)C(=O)O1	20µM*	6%	i	21%	.
Cc1nc(SC(C)C(=O)NC2CCCCC2C)c2c(C)c(C)sc2n1 (centres undefined)	-7%	4%	8%	15µM*	5%
CCOc1ccc2nc3cc(N)ccc3c(N)c2c1	.	.	0.76µM*	0.85µM*	.
Cc1ccc(OCCCCN2CCc3ccccc3C2)c(C)c1	-17%	-1%	-33%	-35%	-39%
